From PubChem BioAssay (EPA / NIEHS)
Several values for one entry are separate records, joined by “and”; a condition that tells them apart may be missing. Equal entries are not always repeated. Where a structure was tested more than once in an assay, its records may differ in their call. Activity calls are given as the source filed them. How the source made its calls: active means hit-call score of the fitted dose curve at least 0.9, where 1 is the maximum; inactive means score below 0.9.

test: BSK_SAg_SRB: Viability Assessment in the BioMAP Diversity Plus: SAg Assay (AID 2283096); settings: primary human HUVEC with PBMC;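 further: cells read one day after compound addition; hits may be either gain or loss of signal compared with DMSO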
Outline: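 Total protein by sulforhodamine B staining, 24 h after dosing, in HUVEC–PBMC co-culture; DMSO-referenced bidirectional fitting.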

SMILES	outcome	AC50
O=C(c1ccccc1)c1ccc(O)cc1O	inactive	–
Nc1cc([N+](=O)[O-])cc(Cl)c1O	inactive	–
O=S(=O)(O)CCC(F)(F)C(F)(F)C(F)(F)C(F)(F)F	inactive	–
O=C=NCc1cccc(CN=C=O)c1	inactive	–
O=C=Nc1cccc2c(N=C=O)cccc12	inactive	–
CCN(CC)c1ccc2c(c1)Oc1cc(N(CC)CC)ccc1C21OC(=O)c2ccccc21	inactive	–
NS(=O)(=O)C(F)(F)C(F)(F)C(F)(F)C(F)(F)C(F)(F)C(F)(F)F	inactive	55.3 µM (active)
OC(O)C(F)(F)C(F)(F)F	inactive	–
O=C(O)C(F)(F)C(F)(F)C(F)(F)OC(F)(C(F)(F)F)C(F)(F)F	inactive	–
OCCCC(F)(F)C(F)(F)C(F)(F)C(F)(F)C(F)(F)C(F)(F)C(F)(F)C(F)(F)F	–	27 µM (active) and 47.8 µM (active)
C=CC(=O)OCC(F)(F)C(F)(F)C(F)(F)C(F)(F)C(F)(F)C(F)(F)C(F)(F)C(F)F	inactive	–
C=CC(=O)OCC(F)(F)C(F)(F)C(F)(F)COC(=O)C=C	–	43.7 µM (active) and 45.6 µM (active)
O=C(O)C(F)(F)C(F)(F)C(F)(F)C(=O)O	inactive	–
CCOC(=O)CC(=O)C(F)(F)C(F)(F)F	inactive	–
C=C(C)C(=O)OCC(F)(F)C(F)(F)C(F)(F)C(F)F	inactive	–
CC(C)(C)c1cc(CCC(=O)NCCCCCCNC(=O)CCc2cc(C(C)(C)C)c(O)c(C(C)(C)C)c2)cc(C(C)(C)C)c1O	inactive	–
Brc1nc2ccccc2s1	inactive	–
NC(O)(C(F)(F)F)C(F)(F)F	inactive	–

SMILES	outcome	AC50
O=S(=O)(OCC(F)(F)F)C(F)(F)C(F)(F)C(F)(F)C(F)(F)F	inactive	–
CCN(CC)c1ccc(C=O)cc1	inactive	–
O=S(=O)(O)CCC(F)(F)C(F)(F)C(F)(F)C(F)(F)C(F)(F)C(F)(F)C(F)(F)C(F)(F)F	inactive	–
CNS(=O)(=O)C(F)(F)C(F)(F)C(F)(F)C(F)(F)C(F)(F)C(F)(F)C(F)(F)C(F)(F)F	inactive	–
NCC(F)(F)C(F)(F)C(F)(F)C(F)(F)C(F)(F)C(F)(F)F	inactive	–
O=C(O)CCC(F)(F)C(F)(F)C(F)(F)C(F)(F)C(F)(F)C(F)(F)C(F)(F)F	inactive	–
OCCCCC(F)(F)C(F)(F)C(F)(F)C(F)(F)F	inactive	–
O=C1c2c(O)ccc(Nc3ccc(CCO)cc3)c2C(=O)c2c([N+](=O)[O-])ccc(O)c21	inactive	–
CCOC(C=C(C)CCC=C(C)C)OCC	inactive	–
O=C1C=CC(=O)N1c1ccc(Cc2ccc(N3C(=O)C=CC3=O)cc2)cc1	–	20 µM (active)
O=C(O)C(F)(F)C(F)(F)C(F)(F)OC(F)(F)F	inactive	–
OCC(F)(F)C(F)(F)C(F)(F)C(F)(F)C(F)(F)C(F)(F)C(F)(F)C(F)(F)CO	inactive	–
C=CC(=O)OCCC(F)(F)C(F)(F)C(F)(F)C(F)(F)F	inactive	–
O=S(=O)(Cl)C(F)(F)C(F)(F)C(F)(F)C(F)(F)C(F)(F)C(F)(F)C(F)(F)C(F)(F)F	–	43.2 µM (active) and 55.5 µM (active)
COC(F)(C(F)F)C(F)(F)F (stereo unspecified)	inactive	–
Cc1ccc(S(=O)(=O)C(I)I)cc1	–	5.34 µM (active)
FC(F)(F)C(F)(F)C(F)(F)CC1CO1 (stereo unspecified)	inactive	–
